Records with an inconclusive call do not appear. Calls of active or inactive are those of the source. Rule for the calls: active = hit-call score of the fitted dose curve at least 0.9, where 1 is the maximum; inconclusive = response in the unintended direction; inactive = score below 0.9.
target: human Thyroid Receptor alpha (THRa1), THRA (gene 7067) (UniProt P10827); assay: ATG_THRa1_TRANS: Attagene TRANS-FACTORIAL HepG2 Assay for human Thyroid Receptor alpha (THRa1) (AID 2283014)
Method: ATG_TRANS is a cell-based, multiplexed-readout assay that uses HepG2, a human liver cell line, with measurements taken at 24 hours after chemical dosing in a 24-well plate.ATG_THRa1_TRANS is one of 30 assay component(s) measured or calculated from the ATG_TRANS assay. It is designed to make measurements of mRNA induction, a form of inducible reporter, as detected with fluorescence intensity signals by Reverse transcription polymerase chain reaction (RT-PCR) and Capillary electrophoresis technology.Data from the assay component ATG_THRa1_TRANS was analyzed into 1 assay endpoint. This assay endpoint, ATG_THRa1_TRANS, was analyzed in the positive analysis fitting direction relative to DMSO as the negative control and baseline of activity. Using a type of inducible reporter, measures of mRNA for gain-of-signal activity can be used to understand the reporter gene at the transcription factor-level as they relate to the gene THRA. Furthermore, this assay endpoint can be referred to as a primary readout, because this assay has produced multiple assay endpoints where this one serves a reporter gene function. To generalize the intended target to other relatable targets, this assay endpoint is annotated to the nuclear receptor intended target family, where the subfamily is non-steroidal.
Human liver HepG2 cells are transiently transfected with multiple reporter transcription units (MRTUs) in 6-well plates using FuGene 6 reagent (Roche; 3 ml FuGene/1 mg DNA). The MRTU constructs are regulated by a cis-regulating element (promoter). […] A major difference between the CIS and TRANS system is that in CIS activities of endogenous TFs are measured, whereas the TRANS assay evaluates changes in activities of exogenous, chimeric NR-Gal4 proteins. […] At the end of 24 hour incubation, total RNA was isolated using TriZol reagent (Invitrogen). The isolated RNA is then reverse-transcribed using oligo(dT) primer and Mo-MLV reverse transcriptase (Invitrogen) with DNAse I (Ambion) treatment for 30 min. The one-tenth of the produced cDNA was amplified by PCR using Taq DNA polymerase (Invitrogen) and two reporter sequence-specific primers. The PCR products were fluorescently labeled by primer extension with 6-arboxyfluorescein (6-FAM) 5'-labeled reporter sequence-specific primer (2 min at 95 C, 20 s at 68 C and 10 min at 72 C) and these products were digested with 5U of HpaI (New England Biolabs) for 2h at 37 C. The fragments were purified using Qiaquick PCR columns (Qiagen), analyzed on an ABI 3130xL genetic analyzer (Applied Biosystems) with peak positions identified by using a set of X-rhodamine (ROX)-labeled MapMarker1000 molecular weight standards (BioVentures). The raw capillary electrophoresis data was processed using Attagraph software (Attagene).

Chain of human Thyroid Receptor alpha (THRa1), THRA (gene 7067) (P10827 whole entry, looked up): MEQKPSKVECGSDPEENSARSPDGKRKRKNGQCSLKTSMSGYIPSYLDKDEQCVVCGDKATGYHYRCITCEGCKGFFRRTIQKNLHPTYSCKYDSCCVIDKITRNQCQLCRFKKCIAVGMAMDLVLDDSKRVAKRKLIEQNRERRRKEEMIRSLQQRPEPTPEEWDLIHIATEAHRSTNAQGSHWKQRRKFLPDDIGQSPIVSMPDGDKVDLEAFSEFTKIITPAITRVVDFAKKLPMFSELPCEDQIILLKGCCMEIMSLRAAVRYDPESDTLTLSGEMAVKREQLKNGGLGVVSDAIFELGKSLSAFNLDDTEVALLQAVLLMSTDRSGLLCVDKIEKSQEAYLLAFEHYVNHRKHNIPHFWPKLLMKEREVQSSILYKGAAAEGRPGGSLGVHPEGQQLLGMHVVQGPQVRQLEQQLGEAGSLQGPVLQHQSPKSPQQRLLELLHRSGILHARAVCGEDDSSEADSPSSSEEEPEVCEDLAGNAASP

**Q.** For `COCC(C)N` (stereo not given), which outcome is on record?
**A.** The outcome was “inactive”.

**Q.** Which outcome does the source give for `Cn1c([N+](=O)[O-])cnc1COC(N)=O` here?
**A.** Its outcome is “inactive”.

**Q.** `Nc1ccc(-c2ccc(F)cc2)cc1` was tested. Which outcome did it give?
**A.** Its outcome is “inactive”.

**Q.** With `O=C1c2ccccc2C(=O)C1c1nc2ccccc2c(Br)c1O` as the molecule, how does the outcome read?
**A.** The outcome was “inactive”.

**Q.** How did the outcome turn out when `CC(C)c1ccc(C=O)cc1` was run?
**A.** The outcome was “inactive”.

**Q.** `C=CCOc1c(Br)cc(Br)cc1Br` was tested. Which outcome did it give?
**A.** Its outcome is “inactive”.

**Q.** `C=CCOCC(O)CCl` (stereo not given) was tested. Which outcome did it give?
**A.** Its outcome is “inactive”.

**Q.** `OC1CCCC1` was tested. Which outcome did it give?
**A.** The outcome was “inactive”.

**Q.** With `O=C(Cl)c1cc(C(=O)Cl)cc(C(=O)Cl)c1` as the molecule, how does the outcome read?
**A.** Its outcome is “inactive”.

**Q.** `CC(C)c1ccc2cc(C(C)C)ccc2c1` was tested. Which outcome did it give?
**A.** The outcome was “inactive”.

**Q.** `C1=Cc2ccccc2C1` was tested. Which outcome did it give?
**A.** The outcome was “inactive”.

**Q.** How did the outcome turn out when `CCOC(=O)CC` was run?
**A.** The outcome was “inactive”.

**Q.** With `C=CC(=O)OCCOC(=O)C=C` as the molecule, how does the AC50 read?
**A.** Its AC50 is 26.9 µM (active).

**Q.** For `O=C1CC2CC1C1CCCC21` (stereo not given), which outcome is on record?
**A.** Its outcome is “inactive”.

**Q.** With `COC(=O)c1ccc2cc(C(=O)OC)ccc2c1` as the molecule, how does the outcome read?
**A.** Its outcome is “inactive”.

**Q.** Which outcome does the source give for `CCCCCCCOC(=O)CCC` here?
**A.** The outcome was “inactive”.

**Q.** With `c1cc(N(CC2CO2)CC2CO2)ccc1OCC1CO1` (stereo not given) as the molecule, how does the outcome read?
**A.** The outcome was “inactive”.

**Q.** `O=C1OC(=O)c2cc(Oc3ccc4c(c3)C(=O)OC4=O)ccc21` was tested. Which outcome did it give?
**A.** Its outcome is “inactive”.

**Q.** `O=P(O)(O)Oc1ccccc1` was tested. Which AC50 did it give?
**A.** Its AC50 is 8.7 µM (active).

**Q.** With `OCCc1ccncc1` as the molecule, how does the outcome read?
**A.** Its outcome is “inactive”.

**Q.** For `c1cc(C(c2ccc(OCC3CO3)cc2)C(c2ccc(OCC3CO3)cc2)c2ccc(OCC3CO3)cc2)ccc1OCC1CO1` (stereo not given), which outcome is on record?
**A.** Its outcome is “inactive”.

**Q.** `C=COCCCC` was tested. Which outcome did it give?
**A.** Its outcome is “inactive”.

**Q.** With `NC(=O)OCC(COC(N)=O)c1ccccc1` as the molecule, how does the outcome read?
**A.** The outcome was “inactive”.

**Q.** `C=C(C)c1cccc(C(C)(C)N=C=O)c1` was tested. Which outcome did it give?
**A.** The outcome was “inactive”.

**Q.** How did the outcome turn out when `[Cl][Bi]([Cl])([c]1ccccc1)([c]1ccccc1)[c]1ccccc1` was run?
**A.** The outcome was “inactive”.

**Q.** Which outcome does the source give for `O=C1CCCN1CCO` here?
**A.** The outcome was “inactive”.

**Q.** For `CC(C)COC(=O)C=Cc1ccccc1`, which outcome is on record?
**A.** The outcome was “inactive”.

**Q.** `Cc1ccc(OC(=O)CC(C)C)cc1` was tested. Which outcome did it give?
**A.** Its outcome is “inactive”.

**Q.** For `C=C1C2CCC(C2)C1(C)C` (stereo not given), which outcome is on record?
**A.** Its outcome is “inactive”.

**Q.** For `O=c1[nH]c(=O)c2[nH]c(=O)[nH]c2[nH]1`, which outcome is on record?
**A.** The outcome was “inactive”.

**Q.** `C=C[Si](C)(C)O[Si](C)(C)C=C` was tested. Which outcome did it give?
**A.** Its outcome is “inactive”.

**Q.** `C=CC(=O)OCC(Br)CBr` (stereo not given) was tested. Which outcome did it give?
**A.** The outcome was “inactive”.

**Q.** How did the outcome turn out when `CCC(CO)CO` was run?
**A.** The outcome was “inactive”.

**Q.** Which outcome does the source give for `COc1c2ccoc2cc2oc(=O)ccc12` here?
**A.** Its outcome is “inactive”.

**Q.** `Cc1cccc(C(=O)O)c1` was tested. Which outcome did it give?
**A.** Its outcome is “inactive”.

**Q.** For `Cc1cc(=O)n(-c2ccccc2)n1C`, which outcome is on record?
**A.** Its outcome is “inactive”.

**Q.** `C=CC=CC=CCCCCC` was tested. Which outcome did it give?
**A.** Its outcome is “inactive”.

**Q.** For `CCOc1nc(F)cc2nc(S(=O)(=O)Nc3c(Cl)cccc3C(=O)OC)nn12`, which outcome is on record?
**A.** The outcome was “inactive”.

**Q.** `O=C1CCCCCCCCCCCCCCCO1` was tested. Which outcome did it give?
**A.** Its outcome is “inactive”.

**Q.** Which outcome does the source give for `CC(C)(C)C1CCCCC1=O` (stereo not given) here?
**A.** The outcome was “inactive”.

Reference: PubChem BioAssay (EPA / NIEHS)
